Test results published in PubChem BioAssay.
Active and inactive are the calls of the source.

How the values were obtained:
[1] = test system: PRMT1 (protein arginine N-methyltransferase 1); test: small molecules binding arginine methyltransferase PRMT1 – biochemical, small-molecule microarray, 635 nm fluorescence, primary screen (AID 1088); conditions: higher = more signal;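 further: binding of Prmt1 protein to compounds spotted on small-molecule microarray slides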
[2] = growth effects on S. cerevisiae YJM789 – YJM789 clinical isolate, OD600, 24 h, basal, primary screen (AID 1089); conditions: higher = more signal, called active from +8 up or from −8 down;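 further: growth of clinical yeast isolate S. cerevisiae YJM 789 seeded 1000 cells per well; test concentration not given here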
[3] = S. pombe growth modifiers, basal conditions – strain 972, OD600, 24 h, no modulator, primary screen (AID 1090);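 further: basal condition with compound alone and no growth modifier present; test concentration not given here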; conditions: S. pombe 972 growth, higher = more signal, called active from +8 up or from −8 down
[4] = budding yeast growth modifiers under rapamycin – strain BY4716, OD600, 96 h, primary screen (AID 1091); further: test concentration not given here; conditions: S. cerevisiae BY4716 + rapamycin, higher = more signal, called active from +8 up or from −8 down
[5] = target: Torsin-1A-interacting protein 2 (Homo sapiens) (UniProt Q8NFQ8); test: small molecules binding lysate-expressed LULL1 – cell lysate, human LULL1 lysate, 635/667 nm fluorescence, primary screen (AID 1092); conditions: small-molecule microarray, hLULL1 lysate binding, 635 nm fluorescence; higher = more signal;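 further: probe is lysate of COS7 cells overexpressing human LULL1; score merges per-feature 667 nm fluorescence with signal-to-noise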
[6] = optical density change of DRC41 E. coli – strain DRC41, OD650, 24 h, E. coli filamentation project, primary screen (AID 1093);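 further: MC1000 strain lacking acrAB efflux and sulA so SOS filamentation is blocked; test concentration not given here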; conditions: E. coli DRC41 growth, higher = more signal, called active from +8 up or from −8 down
[7] = probe aLefty2 binding to arrayed compounds – biochemical, biotinylated probe, 635/667 nm fluorescence, primary screen (AID 1094); conditions: small-molecule microarray, higher = more signal;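 further: score merges spot fluorescence near 667 nm with spot signal-to-noise ratio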
[8] = test system: Noggin (protein binding on small-molecule microarray); test: small molecules binding Noggin protein – biochemical, 635/667 nm fluorescence, primary screen (AID 1095); conditions: 635 nm fluorescence, higher = more signal;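 further: score merges 667 nm feature fluorescence with signal to noise over triplicate slides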
[9] = target: Neurogenic locus notch homolog protein 3 (Homo sapiens) (UniProt Q9UM47); test: small molecules binding NOTCH3 protein – biochemical, 635/667 nm fluorescence, primary screen (AID 1096); conditions: small-molecule microarray, 635 nm fluorescence, higher = more signal
[10] = probe aEGFR binding to arrayed compounds – biochemical, biotinylated probe, 635/667 nm fluorescence, primary screen (AID 1097); conditions: small-molecule microarray, higher = more signal;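 further: probe is a biotinylated anti-EGFR antibody binding compounds printed on slides; score combines fluorescence near 667 nm and signal to noise of each spot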
[11] = test system: Plasmodium falciparum Sir2 (PF13_0152, Sir2A); test: Plasmodium falciparum Sir2A binding compounds – biochemical, small-molecule microarray, 635 nm fluorescence, primary screen (AID 1098); conditions: fluorescence 635 nm, higher = more signal;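 further: score merges spot fluorescence intensity with its signal-to-noise ratio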
[12] = probe aDKK1 binding to arrayed compounds – biochemical, biotinylated probe, 635/667 nm fluorescence, primary screen (AID 1099); conditions: small-molecule microarray, higher = more signal;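 further: score merges 667nm spot fluorescence with signal to noise across triplicate slides; reference of the scale not given here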
[13] = probe aCHRDL2 binding to arrayed compounds – biochemical, biotinylated probe, 635/667 nm fluorescence, primary screen (AID 1100); conditions: small-molecule microarray, higher = more signal
[14] = change in splice reporter luminescence, either direction, cell-based, HEK293, spliceosome inhibition project, primary screen (AID 1101); conditions: HEK293 splicing luciferase reporter, 24 h, higher = more signal, called active from +8 up or from −8 down;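 further: HEK293 cells carrying a splicing-competent luciferase reporter gene; test concentration not given here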
[15] = target: Fibroblast growth factor 10 (Homo sapiens) (UniProt O15520); test: compounds binding fibroblast growth factor 10 – biochemical, small-molecule microarray, 635 nm fluorescence, primary screen (AID 1102); conditions: FGF10 binding, fluorescence 635 nm, higher = more signal
[16] = test system: glycogen synthase kinase-3 (GSK3A per assay name; protocol says GSK3B); test: compounds binding glycogen synthase kinase-3 – biochemical, small-molecule microarray, 635 nm fluorescence, GSK3A, primary screen (AID 1103); conditions: fluorescence 635 nm, higher = more signal; further: the record names both GSK3A and GSK3B
[17] = target: Epidermal growth factor receptor (Homo sapiens) (UniProt P00533); test: compounds binding epidermal growth factor receptor – biochemical, small-molecule microarray, 635 nm fluorescence, primary screen (AID 1104); conditions: EGFR binding, higher = more signal;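 further: score merges 667 nm emission intensity with spot signal to noise over triplicate slides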
[18] = target: Follistatin-related protein 3 (Homo sapiens) (UniProt O95633); test: compounds binding follistatin-related protein 3 – biochemical, small-molecule microarray, 635 nm fluorescence, primary screen (AID 1105); conditions: FSTL3 binding, higher = more signal;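 further: score merges emission near 667 nm and signal to noise per printed spot across three slides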
[19] = target: Dickkopf-related protein 1 (Homo sapiens) (UniProt O94907); test: small molecules binding DKK1 protein – biochemical, small-molecule microarray, 635 nm fluorescence scan, primary screen (AID 1106); conditions: higher = more signal;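 further: score merges emission near 667 nm with signal to noise over three replicate slides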
[20] = test system: Inhibin beta A chain (activin A); test: small molecules binding activin A – biochemical, small-molecule microarray, 635 nm fluorescence scan, primary screen (AID 1107); conditions: INHBA, higher = more signal;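 further: mouse activin A protein probed at 4.33 µg/mL on printed slides; score merges bound-protein fluorescence near 667 nm with spot signal-to-noise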

Sequence of Follistatin-related protein 3 (Homo sapiens) (O95633 whole entry, looked up): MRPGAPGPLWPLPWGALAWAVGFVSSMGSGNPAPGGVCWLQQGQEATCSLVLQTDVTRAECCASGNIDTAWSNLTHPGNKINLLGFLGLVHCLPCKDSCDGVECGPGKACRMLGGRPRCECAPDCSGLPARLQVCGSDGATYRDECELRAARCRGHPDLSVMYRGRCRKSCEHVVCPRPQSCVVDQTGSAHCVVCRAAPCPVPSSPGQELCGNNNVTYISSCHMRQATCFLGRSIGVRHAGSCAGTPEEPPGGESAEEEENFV
Sequence of Torsin-1A-interacting protein 2 (Homo sapiens) (Q8NFQ8 whole entry, looked up): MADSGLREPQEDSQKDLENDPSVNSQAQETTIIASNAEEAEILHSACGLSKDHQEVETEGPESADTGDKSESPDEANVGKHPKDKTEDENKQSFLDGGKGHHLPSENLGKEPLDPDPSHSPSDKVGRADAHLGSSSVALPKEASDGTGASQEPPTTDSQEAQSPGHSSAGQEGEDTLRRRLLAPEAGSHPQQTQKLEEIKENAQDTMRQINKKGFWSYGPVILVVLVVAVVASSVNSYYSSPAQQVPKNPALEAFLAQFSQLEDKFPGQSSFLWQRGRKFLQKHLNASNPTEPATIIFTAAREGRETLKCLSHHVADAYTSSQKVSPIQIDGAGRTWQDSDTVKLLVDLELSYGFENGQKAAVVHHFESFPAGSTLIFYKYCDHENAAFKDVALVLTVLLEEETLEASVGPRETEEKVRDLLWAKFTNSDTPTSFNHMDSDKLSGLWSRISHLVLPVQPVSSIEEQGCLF
Sequence of Fibroblast growth factor 10 (Homo sapiens) (O15520 whole entry, looked up): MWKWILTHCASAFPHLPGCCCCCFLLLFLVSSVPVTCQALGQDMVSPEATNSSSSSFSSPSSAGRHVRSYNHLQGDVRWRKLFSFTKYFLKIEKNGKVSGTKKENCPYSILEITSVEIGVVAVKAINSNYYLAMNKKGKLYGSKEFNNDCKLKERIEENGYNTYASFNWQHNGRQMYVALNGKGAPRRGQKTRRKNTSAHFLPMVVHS
Sequence of Epidermal growth factor receptor (Homo sapiens) (P00533 whole entry, looked up): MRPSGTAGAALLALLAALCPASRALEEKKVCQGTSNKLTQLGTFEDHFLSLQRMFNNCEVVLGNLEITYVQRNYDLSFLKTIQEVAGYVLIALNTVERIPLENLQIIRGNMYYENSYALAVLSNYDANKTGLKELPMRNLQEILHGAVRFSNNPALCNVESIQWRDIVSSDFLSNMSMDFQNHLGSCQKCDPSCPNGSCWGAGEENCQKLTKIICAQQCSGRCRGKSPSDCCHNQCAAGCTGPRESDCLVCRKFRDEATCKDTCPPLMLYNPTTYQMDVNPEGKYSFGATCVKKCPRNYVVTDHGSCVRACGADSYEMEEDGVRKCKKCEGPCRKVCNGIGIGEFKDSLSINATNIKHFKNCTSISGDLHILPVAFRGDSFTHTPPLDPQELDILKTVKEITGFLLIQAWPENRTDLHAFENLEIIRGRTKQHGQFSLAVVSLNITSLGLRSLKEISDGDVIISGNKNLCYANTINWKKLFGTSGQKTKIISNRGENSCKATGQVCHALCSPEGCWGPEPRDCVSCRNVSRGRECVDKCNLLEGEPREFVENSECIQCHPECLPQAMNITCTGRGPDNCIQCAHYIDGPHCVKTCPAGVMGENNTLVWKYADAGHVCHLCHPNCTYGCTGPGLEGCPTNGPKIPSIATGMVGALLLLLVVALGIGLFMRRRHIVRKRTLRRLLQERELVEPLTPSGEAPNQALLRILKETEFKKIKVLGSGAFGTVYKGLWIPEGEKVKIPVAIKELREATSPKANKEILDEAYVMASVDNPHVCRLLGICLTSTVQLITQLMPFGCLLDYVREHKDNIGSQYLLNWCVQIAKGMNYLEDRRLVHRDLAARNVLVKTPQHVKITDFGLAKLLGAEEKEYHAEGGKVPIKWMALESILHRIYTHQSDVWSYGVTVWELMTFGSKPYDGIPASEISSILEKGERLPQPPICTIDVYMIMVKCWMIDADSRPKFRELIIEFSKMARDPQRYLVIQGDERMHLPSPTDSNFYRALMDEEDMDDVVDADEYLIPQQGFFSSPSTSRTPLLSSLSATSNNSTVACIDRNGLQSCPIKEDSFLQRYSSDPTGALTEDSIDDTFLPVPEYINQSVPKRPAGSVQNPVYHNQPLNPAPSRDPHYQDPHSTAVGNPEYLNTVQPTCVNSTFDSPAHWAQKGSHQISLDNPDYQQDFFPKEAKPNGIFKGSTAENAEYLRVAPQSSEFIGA
Sequence of Dickkopf-related protein 1 (Homo sapiens) (O94907 whole entry, looked up): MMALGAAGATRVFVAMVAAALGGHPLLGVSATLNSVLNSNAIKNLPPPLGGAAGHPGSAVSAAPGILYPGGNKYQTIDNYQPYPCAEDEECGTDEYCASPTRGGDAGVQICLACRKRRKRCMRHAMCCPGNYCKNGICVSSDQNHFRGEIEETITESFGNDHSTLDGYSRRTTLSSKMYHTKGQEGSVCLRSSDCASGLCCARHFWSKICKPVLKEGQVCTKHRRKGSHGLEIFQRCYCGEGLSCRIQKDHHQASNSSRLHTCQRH
Sequence of Neurogenic locus notch homolog protein 3 (Homo sapiens) (Q9UM47 whole entry, looked up): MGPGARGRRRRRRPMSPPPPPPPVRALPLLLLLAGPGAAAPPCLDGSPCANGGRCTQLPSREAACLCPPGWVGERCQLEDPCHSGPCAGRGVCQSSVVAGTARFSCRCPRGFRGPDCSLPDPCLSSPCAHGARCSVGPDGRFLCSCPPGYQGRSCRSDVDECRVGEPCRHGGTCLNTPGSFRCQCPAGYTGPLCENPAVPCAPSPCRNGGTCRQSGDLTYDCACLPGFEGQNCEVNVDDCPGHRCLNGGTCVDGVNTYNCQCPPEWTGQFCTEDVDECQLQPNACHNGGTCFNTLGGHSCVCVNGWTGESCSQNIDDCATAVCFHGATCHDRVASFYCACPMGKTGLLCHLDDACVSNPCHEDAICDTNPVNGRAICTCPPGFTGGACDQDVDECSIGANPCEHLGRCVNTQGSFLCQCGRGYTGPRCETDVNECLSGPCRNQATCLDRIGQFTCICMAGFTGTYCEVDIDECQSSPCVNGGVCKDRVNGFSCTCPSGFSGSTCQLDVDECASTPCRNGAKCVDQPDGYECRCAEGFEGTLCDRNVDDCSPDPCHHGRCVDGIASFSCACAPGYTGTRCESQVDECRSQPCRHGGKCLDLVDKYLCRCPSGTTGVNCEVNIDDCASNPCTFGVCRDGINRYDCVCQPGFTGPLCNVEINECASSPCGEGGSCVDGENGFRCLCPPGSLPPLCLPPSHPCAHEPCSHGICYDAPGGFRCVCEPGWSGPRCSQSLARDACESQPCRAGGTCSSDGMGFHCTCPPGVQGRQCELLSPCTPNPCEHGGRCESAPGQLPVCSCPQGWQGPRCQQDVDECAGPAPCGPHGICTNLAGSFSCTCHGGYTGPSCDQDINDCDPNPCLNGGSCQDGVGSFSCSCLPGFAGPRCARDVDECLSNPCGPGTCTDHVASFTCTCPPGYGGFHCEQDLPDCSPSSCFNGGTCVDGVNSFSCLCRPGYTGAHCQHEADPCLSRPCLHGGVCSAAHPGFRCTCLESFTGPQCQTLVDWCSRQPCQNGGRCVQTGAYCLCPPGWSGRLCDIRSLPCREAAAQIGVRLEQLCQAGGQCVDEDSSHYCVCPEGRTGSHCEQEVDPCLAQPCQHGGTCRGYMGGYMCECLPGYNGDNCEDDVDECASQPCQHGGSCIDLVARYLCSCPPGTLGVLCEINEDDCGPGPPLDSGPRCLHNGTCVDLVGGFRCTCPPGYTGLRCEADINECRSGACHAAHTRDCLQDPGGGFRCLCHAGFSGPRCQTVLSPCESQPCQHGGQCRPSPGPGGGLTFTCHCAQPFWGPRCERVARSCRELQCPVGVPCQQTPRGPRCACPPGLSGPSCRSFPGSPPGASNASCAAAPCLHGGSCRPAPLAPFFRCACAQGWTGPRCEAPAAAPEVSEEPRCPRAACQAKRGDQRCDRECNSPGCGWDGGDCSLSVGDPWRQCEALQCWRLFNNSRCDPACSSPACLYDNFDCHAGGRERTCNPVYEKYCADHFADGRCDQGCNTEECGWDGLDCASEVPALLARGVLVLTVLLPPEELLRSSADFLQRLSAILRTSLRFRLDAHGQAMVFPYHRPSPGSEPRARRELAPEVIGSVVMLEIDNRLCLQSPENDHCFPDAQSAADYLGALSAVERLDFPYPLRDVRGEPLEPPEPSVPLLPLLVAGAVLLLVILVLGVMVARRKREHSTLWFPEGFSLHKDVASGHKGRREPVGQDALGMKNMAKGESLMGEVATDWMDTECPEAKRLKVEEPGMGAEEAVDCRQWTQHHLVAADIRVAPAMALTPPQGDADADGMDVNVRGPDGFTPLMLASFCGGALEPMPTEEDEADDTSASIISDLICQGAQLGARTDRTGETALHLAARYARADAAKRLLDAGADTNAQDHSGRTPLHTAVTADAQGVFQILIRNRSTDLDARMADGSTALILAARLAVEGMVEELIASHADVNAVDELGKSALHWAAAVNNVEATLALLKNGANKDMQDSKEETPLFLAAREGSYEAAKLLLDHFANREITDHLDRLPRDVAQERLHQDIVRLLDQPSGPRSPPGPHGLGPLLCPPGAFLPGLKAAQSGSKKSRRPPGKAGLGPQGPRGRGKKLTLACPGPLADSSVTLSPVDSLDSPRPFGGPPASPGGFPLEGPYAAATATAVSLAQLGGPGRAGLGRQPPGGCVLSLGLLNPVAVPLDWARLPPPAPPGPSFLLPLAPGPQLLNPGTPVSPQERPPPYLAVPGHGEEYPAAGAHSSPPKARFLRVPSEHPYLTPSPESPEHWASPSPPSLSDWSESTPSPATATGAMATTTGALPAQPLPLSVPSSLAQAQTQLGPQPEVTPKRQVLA

CCCC[C@H]1OB(O)C[C@H]2C1=C(COc1ccccc1)C[C@H]1C(=O)C=CC(=O)[C@H]12
composite z-score [1]: 1.07 | z-score [2]: 0.426 (inactive) | z-score [3]: -3.31 (inactive) | z-score [4]: -0.241 (inactive) | composite z-score [5]: 0.258 | z-score [6]: 1.78 (inactive) | composite z-score [7]: -0.377 | composite z-score [8]: 0.592 | composite z-score [9]: 1.03 | composite z-score [10]: -0.0007 | composite z-score [11]: 0.268 | composite z-score [12]: 1.07 | composite z-score [13]: -0.56 | z-score [14]: -0.171 (inactive) | composite z-score [15]: 0.638 | composite z-score [16]: 0.474 | composite z-score [17]: 0.286 | composite z-score [18]: 1.02 | composite z-score [19]: 0.966 | composite z-score [20]: 0.825

COc1ccc(NN2C(C(O)c3ccc(I)cc3)C=CC3C(=O)N(C4CCCCC4)C(=O)C32)cc1 (stereo not given)
composite z-score [1]: 1.55 | z-score [2]: 0.147 (inactive) | z-score [3]: 1.26 (inactive) | z-score [4]: 0.801 (inactive) | composite z-score [5]: 3.04 | z-score [6]: -0.0155 (inactive) | composite z-score [7]: 0.109 | composite z-score [8]: 0.715 | composite z-score [9]: 1.03 | composite z-score [10]: 0.257 | composite z-score [11]: 0.404 | composite z-score [12]: 0.519 | composite z-score [13]: 0.792 | z-score [14]: 0.293 (inactive) | composite z-score [15]: 1.33 | composite z-score [16]: 1.31 | composite z-score [17]: 0.479 | composite z-score [18]: 1.46 | composite z-score [19]: 0.0284 | composite z-score [20]: 0.504

CC1CC/C=C\[C@H]2OC34C=CCN(CCN5CCOCC5)C(=O)[C@H]3N(CCCO)C(=O)[C@@H]4C2C(=O)O1 (stereo not given in full)
composite z-score [1]: -0.536 | z-score [2]: 0.236 (inactive) | z-score [3]: -0.218 (inactive) | z-score [4]: 0.585 (inactive) | composite z-score [5]: -0.299 | z-score [6]: -0.546 (inactive) | composite z-score [7]: -0.21 | composite z-score [8]: -0.639 | composite z-score [9]: -0.271 | composite z-score [10]: -0.239 | composite z-score [11]: 0.367 | composite z-score [12]: -0.399 | composite z-score [13]: -0.141 | z-score [14]: 0.316 (inactive) | composite z-score [15]: -0.188 | composite z-score [16]: -0.0682 | composite z-score [17]: -0.555 | composite z-score [18]: -0.59 | composite z-score [19]: -0.235 | composite z-score [20]: 1.39

C=CCN1C(=O)[C@]2(O[C@H](CCn3cc([C@H](O)c4ccccc4)nn3)[C@@H]([Si](C)(C)c3ccc(OC)cc3)[C@@H]2C)c2cc(NC(=O)c3ccc(OC)cc3)ccc21
composite z-score [1]: 1.55 | z-score [2]: 0.323 (inactive) | z-score [3]: -0.532 (inactive) | z-score [4]: 0.567 (inactive) | composite z-score [5]: 0.744 | z-score [6]: 0.252 (inactive) | composite z-score [7]: 0.0352 | composite z-score [8]: 0.423 | composite z-score [9]: 0.907 | composite z-score [10]: -0.152 | composite z-score [11]: 0.73 | composite z-score [12]: -0.125 | composite z-score [13]: 0.349 | z-score [14]: -0.768 (inactive) | composite z-score [15]: 0.028 | composite z-score [16]: -0.131 | composite z-score [17]: 0.108 | composite z-score [18]: 0.527 | composite z-score [19]: 0.598 | composite z-score [20]: 0.961
